Common to all, as to design: scale not given: direction of the effect not stated beside the values
Experiment [1] deals with Protein translocase subunit SecA (Escherichia coli (strain K12)) (UniProt P10408). As to the kind of experiment: Assay to Identify E. coli SecA ATPase Inhibitors. It is filed as functional. The settings on record: 30 µM.
For experiment [2], the target named is T1, Ubiquitin-activating enzyme e1, putative (Leishmania donovani (strain BPK282A1)) (UniProt E9BSI1).
T1 sequence (whole entry): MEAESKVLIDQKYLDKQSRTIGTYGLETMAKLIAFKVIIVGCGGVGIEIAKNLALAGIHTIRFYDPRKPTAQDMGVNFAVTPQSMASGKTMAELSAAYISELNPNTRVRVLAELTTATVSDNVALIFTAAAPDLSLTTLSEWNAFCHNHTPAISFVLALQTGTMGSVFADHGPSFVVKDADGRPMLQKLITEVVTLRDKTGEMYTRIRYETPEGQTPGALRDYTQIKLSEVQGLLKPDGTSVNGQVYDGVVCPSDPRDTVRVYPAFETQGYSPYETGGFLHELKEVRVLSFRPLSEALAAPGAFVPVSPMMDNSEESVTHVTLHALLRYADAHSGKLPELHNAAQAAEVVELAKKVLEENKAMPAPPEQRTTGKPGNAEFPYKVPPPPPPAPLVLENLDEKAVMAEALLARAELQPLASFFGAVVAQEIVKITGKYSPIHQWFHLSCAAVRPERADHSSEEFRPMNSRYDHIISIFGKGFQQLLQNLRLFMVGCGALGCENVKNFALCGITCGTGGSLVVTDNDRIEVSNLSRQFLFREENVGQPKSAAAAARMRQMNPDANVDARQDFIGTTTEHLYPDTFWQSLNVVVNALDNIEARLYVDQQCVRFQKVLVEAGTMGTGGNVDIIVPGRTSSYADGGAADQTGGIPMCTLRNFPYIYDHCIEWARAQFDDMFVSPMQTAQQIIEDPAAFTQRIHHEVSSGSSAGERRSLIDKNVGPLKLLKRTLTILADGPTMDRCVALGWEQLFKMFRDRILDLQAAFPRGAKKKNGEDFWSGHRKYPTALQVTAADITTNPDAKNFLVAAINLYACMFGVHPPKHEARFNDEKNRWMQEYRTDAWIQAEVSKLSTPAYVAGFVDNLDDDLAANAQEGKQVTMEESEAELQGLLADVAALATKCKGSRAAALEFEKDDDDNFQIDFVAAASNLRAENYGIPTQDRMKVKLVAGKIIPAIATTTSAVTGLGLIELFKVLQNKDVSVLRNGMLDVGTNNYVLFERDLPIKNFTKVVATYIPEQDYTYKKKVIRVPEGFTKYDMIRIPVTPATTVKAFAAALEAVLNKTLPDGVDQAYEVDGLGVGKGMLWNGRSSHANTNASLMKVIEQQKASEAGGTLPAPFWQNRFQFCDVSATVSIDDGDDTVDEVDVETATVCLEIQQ
Kind of experiment: Leishmania donovani Ubiquitin Activating Enzyme (LdE1). It is filed as functional. The settings on record: 30 µM.

In experiment [3] the target is AMP-activated protein kinase, AMPK (Homo sapiens) (UniProt P54646+O43741+P54619+Q9UGJ0+Q9Y478+Q13131+Q9UGI9). As to the kind of experiment: AMP-dependent Kinase enzyme assay. An in vitro enzyme assay that detects ADP turnover that is directly proportional to AMPK activity. This uses naive AMPK that is activated during the assay with MK-8722. It is filed as functional. The settings on record: 30 µM.

Experiment [4] addresses Sialic acid-binding Ig-like lectin 9 (Homo sapiens) (UniProt Q9Y336). As to the kind of experiment: Hs-Siglec9 ALPHAscreen SOP 20170721. As to conditions: 10 µM. In general terms: Bead proximity is the source of the signal in Alpha formats.
Another experiment concerns Trypanosoma cruzi. As to the kind of experiment: Trypanosoma cruzi phosphomannomutase and mannose-1-phosphate guanylyltransferase assay. It is filed as functional. As to conditions: 10 µM.
Experiment [5] concerns the target T2, Arginase-2, mitochondrial (Homo sapiens) (UniProt P78540).
T2 sequence (whole entry): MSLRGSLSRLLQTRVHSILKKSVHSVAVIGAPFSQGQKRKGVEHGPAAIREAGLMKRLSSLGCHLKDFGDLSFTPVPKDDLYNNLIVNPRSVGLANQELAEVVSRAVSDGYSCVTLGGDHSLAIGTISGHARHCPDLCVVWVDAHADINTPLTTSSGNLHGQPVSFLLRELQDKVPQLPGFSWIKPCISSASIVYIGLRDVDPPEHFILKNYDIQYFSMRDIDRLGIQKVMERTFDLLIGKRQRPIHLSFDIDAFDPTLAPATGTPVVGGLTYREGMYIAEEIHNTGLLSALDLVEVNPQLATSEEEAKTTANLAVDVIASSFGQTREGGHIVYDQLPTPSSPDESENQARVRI
Kind of experiment: in vitro enzyme assay to detect the production of urea directly proportional to the activity of Arginase II. Also: in the data most compounds retested in dose-response had high values. It counts as functional. The settings on record: 33.3 µM.

The target of experiment [6] is T3, Proteasome subunit beta (Trypanosoma cruzi) (UniProt O96673).
T3 sequence (whole entry): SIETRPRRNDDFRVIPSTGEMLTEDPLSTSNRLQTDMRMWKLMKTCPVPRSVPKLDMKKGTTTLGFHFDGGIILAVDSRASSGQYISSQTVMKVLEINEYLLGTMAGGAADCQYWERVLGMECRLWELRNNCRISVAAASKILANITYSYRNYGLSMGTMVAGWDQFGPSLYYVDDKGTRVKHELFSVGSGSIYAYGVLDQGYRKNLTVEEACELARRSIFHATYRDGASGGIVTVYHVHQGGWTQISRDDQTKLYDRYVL
Kind of experiment: Trypanosoma cruzi proteasome chymotrypsin-like activity (TcProtChymo) assay. Also: in the data most compounds retested in dose-response had high values. It is filed as functional. As to conditions: 9.37 µM.

For a further experiment, the species on record is Homo sapiens. Kind of experiment: To identify inhibition of the IFN signalling (Jak-Stat) pathway via expression of an eGFP reporter gene under the control of an IFN-stimulated response element (ISRE) containing MxA promoter. The settings on record: 30 µM. It counts as functional.
The target in experiment [7] is T4, Tyrosyl-tRNA synthetase, putative (Trypanosoma cruzi (strain CL Brener)) (UniProt Q4DSP6).
T4 sequence (whole entry): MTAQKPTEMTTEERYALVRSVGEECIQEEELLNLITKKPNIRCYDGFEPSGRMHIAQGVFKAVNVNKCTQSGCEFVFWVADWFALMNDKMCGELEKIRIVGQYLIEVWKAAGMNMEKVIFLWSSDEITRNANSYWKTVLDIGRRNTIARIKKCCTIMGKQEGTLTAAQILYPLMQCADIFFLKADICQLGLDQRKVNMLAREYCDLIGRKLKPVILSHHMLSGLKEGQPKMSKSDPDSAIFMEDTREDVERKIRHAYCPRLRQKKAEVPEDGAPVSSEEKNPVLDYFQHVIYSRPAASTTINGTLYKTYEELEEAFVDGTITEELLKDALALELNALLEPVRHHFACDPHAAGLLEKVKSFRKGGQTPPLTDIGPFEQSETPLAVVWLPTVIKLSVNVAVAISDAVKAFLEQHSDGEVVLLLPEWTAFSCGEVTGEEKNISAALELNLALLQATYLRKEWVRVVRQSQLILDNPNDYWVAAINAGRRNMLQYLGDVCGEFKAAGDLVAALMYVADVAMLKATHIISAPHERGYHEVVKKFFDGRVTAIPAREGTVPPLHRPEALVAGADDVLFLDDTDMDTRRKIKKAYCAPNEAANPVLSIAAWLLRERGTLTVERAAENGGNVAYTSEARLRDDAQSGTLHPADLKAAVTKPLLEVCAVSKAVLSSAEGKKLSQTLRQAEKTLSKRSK
Kind of experiment: Trypanosoma cruzi tyrosyl tRNA synthetase (TcYRS) _High Tyrosine SOP. Also: in the data most compounds retested in dose-response had high values. It counts as functional. As to conditions: 30 µM.

Experiment [8] addresses T4, Tyrosyl-tRNA synthetase, putative (Trypanosoma cruzi (strain CL Brener)). Kind of experiment: Trypanosoma cruzi tyrosyl tRNA synthetase (TcYRS) SOP. It is filed as functional. As to conditions: 30 µM.
Experiment [9] has as its target Chromo domain-containing protein 1 (Saccharomyces cerevisiae (strain ATCC 204508 / S288c) (Baker's yeast)) (UniProt P32657). As to the kind of experiment: ScCHD-1 Enzyme Inhibition Assay. Also: in the data most compounds retested in dose-response had high values. It counts as functional. As to conditions: 30 µM.

The structures appear in SMILES notation. For some of these results: Measured potencies and affinities stand elsewhere.

Sequence of Protein translocase subunit SecA (Escherichia coli (strain K12)) (P10408 whole entry): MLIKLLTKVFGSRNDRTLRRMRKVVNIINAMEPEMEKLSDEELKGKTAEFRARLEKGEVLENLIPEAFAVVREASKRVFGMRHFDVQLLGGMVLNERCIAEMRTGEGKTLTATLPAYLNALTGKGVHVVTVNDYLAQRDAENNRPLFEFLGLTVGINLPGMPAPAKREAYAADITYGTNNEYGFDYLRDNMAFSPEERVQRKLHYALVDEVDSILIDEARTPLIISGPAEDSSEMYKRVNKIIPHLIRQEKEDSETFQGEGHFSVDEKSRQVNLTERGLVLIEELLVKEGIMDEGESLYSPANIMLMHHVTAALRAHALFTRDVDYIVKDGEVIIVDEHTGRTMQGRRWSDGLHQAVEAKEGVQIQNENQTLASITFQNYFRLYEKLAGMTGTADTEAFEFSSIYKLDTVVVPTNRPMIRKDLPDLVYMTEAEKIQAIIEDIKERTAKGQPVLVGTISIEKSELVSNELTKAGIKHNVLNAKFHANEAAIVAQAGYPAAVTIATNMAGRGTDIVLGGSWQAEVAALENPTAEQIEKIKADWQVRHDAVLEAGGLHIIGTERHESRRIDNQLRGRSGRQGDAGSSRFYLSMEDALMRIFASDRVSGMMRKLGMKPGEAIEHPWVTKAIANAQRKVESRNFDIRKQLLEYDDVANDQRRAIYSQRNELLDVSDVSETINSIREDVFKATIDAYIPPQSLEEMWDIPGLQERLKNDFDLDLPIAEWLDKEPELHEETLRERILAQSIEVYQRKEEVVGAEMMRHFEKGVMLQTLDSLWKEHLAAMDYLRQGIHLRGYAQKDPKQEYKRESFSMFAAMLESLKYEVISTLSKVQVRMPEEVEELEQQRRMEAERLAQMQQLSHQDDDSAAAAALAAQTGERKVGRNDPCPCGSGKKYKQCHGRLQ
Sequence of Sialic acid-binding Ig-like lectin 9 (Homo sapiens) (Q9Y336 whole entry): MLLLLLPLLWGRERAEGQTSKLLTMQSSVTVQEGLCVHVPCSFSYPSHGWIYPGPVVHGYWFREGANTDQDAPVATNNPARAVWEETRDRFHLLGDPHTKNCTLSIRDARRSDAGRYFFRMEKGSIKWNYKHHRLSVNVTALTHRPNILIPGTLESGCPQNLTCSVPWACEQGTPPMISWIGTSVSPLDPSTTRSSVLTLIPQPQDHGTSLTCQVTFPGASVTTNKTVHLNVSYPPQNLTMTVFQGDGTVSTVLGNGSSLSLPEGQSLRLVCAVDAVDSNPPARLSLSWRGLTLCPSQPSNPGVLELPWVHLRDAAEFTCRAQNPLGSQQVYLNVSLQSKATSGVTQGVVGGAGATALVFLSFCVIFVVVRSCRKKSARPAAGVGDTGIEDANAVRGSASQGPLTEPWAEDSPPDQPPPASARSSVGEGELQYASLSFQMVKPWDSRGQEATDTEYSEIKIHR
Sequence of Chromo domain-containing protein 1 (Saccharomyces cerevisiae (strain ATCC 204508 / S288c) (Baker's yeast)) (P32657 whole entry, the tested form may be a part): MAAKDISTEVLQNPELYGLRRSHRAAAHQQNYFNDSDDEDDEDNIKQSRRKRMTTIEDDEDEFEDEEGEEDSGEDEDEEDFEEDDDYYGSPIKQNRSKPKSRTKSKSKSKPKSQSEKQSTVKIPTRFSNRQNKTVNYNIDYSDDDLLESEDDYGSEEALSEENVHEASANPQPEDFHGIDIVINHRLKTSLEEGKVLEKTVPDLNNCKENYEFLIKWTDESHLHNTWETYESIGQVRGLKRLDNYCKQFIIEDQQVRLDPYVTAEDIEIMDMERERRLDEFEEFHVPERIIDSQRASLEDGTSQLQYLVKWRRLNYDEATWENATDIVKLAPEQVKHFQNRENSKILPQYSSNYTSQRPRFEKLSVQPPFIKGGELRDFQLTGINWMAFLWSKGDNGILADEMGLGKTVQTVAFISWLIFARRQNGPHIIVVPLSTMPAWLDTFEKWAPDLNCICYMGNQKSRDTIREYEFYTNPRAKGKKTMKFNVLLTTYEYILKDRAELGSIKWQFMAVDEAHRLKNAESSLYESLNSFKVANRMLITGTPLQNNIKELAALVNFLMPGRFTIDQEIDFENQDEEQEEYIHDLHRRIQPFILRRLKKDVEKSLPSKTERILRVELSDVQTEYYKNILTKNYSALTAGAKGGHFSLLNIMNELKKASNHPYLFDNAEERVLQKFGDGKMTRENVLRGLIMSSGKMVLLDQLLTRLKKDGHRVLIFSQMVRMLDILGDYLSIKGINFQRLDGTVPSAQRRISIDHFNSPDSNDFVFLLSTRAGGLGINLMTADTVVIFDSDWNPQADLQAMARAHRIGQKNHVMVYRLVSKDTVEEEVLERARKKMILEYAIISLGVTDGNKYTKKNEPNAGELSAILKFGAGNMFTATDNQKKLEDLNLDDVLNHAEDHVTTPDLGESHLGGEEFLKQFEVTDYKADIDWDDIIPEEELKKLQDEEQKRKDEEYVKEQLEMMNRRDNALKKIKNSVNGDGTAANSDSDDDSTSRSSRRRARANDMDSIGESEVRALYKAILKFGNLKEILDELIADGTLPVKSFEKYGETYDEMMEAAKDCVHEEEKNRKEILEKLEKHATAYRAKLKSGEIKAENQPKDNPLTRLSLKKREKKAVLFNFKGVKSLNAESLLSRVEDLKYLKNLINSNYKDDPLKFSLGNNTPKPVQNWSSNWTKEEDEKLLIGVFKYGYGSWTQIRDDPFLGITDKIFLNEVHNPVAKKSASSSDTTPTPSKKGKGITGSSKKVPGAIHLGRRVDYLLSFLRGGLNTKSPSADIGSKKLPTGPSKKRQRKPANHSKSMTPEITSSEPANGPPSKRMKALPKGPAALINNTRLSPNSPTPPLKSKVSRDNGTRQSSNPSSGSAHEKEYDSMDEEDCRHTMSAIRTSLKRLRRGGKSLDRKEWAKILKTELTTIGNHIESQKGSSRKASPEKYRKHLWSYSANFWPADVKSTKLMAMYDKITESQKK

On to `Cc1ccccc1C(=O)N1CCOC2(CNCCOC2)C1` (stereo unspecified), for which the Percent Effect in experiment [1] is -0.256%; in [2], 2.7%; in experiment [3], -1.58%; in experiment [4] it was 2.44%; in the experiment with Trypanosoma cruzi, -2.51%; in experiment [5] it was -1.43%. In addition, the Percent Effect is 17.8% in experiment [6]; 11.5% in the experiment filed under Homo sapiens; 1.59% in [7]; 9.76% in experiment [8]; -3.15% in experiment [9].

In the case of `c1cc(CNCc2ccnc(N3CCOCC3)c2)c2c(c1)OCCO2`, the Percent Effect is -3.35% in experiment [1]; 5.41% in experiment [2]; -12.3% in [3]; 26.3% in experiment [4]; 8.31% with Trypanosoma cruzi; 15.1% in experiment [5]. In addition, the Percent Effect in [6] was 6.27%; in the experiment filed under Homo sapiens it was 15.7%; in experiment [7], 1.07%; in experiment [8], 16.1%; in experiment [9], -5.85%.

In the case of `CCOCCCNC(=O)c1cn(CC)nc1C`, the Percent Effect in experiment [1] was -3.21%; in [2] it was 20%; in experiment [3], -2.97%; in experiment [4] it was -1.34%; in the experiment on Trypanosoma cruzi, 0.982%; in experiment [5], 1.58%. The Percent Effect is 15.3% in [6]; 16.9% in the experiment listed under Homo sapiens; 6.35% in experiment [7]; 17.9% in experiment [8]; -9.37% in experiment [9].

Take `Cc1noc(C)c1CNC(=O)c1ccc(NC2CC2)nc1`: the Percent Effect in experiment [1] was -5.61%; in [2], 5.26%; in experiment [3], -12.2%; in [4], 12.7%; in the experiment with Trypanosoma cruzi, 7.94%; in experiment [5], -2.52%. Further, the Percent Effect was -0.0846% in experiment [6]; 3.38% in the experiment listed under Homo sapiens; 7.39% in [7]; 25.9% in experiment [8]; -5.7% in experiment [9].

As for `Cn1cc(NC(=O)Cn2c(CS(C)(=O)=O)nc3ccccc32)cn1`, the Percent Effect is -2.27% in experiment [1]; 7.89% in experiment [2]; 3.88% in [3]; 2.76% in experiment [4]; 0.0974% with Trypanosoma cruzi; -1.18% in experiment [5]. Further, the Percent Effect in [6] was 12.6%; in the experiment listed under Homo sapiens it was -13.6%; in experiment [7], 3.19%; in experiment [8], 13%; in [9], -3.67%.

With `CC(=O)N1CCN([C@@H]2CC[C@@H](NC(=O)c3cncc(C)c3)[C@H]2O)CC1`, the Percent Effect is -3.3% in experiment [1]; -4.05% in [2]; 8.93% in experiment [3]; -4.38% in experiment [4]; -3.75% in the experiment with Trypanosoma cruzi; -2.09% in experiment [5]. Also, the Percent Effect in experiment [6] is -3.28%; in the experiment listed under Homo sapiens, 18.6%; in experiment [7], -2.15%; in [8], -11.7%; in [9], 15.5%.

With `Cc1nn(CC(C)C)c(N(C)C)c1CNCc1cccnc1N(C)C`, the Percent Effect in [1] is -4.49%; in experiment [2], 5.41%; in experiment [3], -8.59%; in experiment [4] it was 3.17%; with Trypanosoma cruzi, -9.34%; in [5] it was -6.41%. Also, the Percent Effect in [6] is 7.75%; in the experiment listed under Homo sapiens, 6.14%; in [7] it was 1.48%; in experiment [8], 3.7%; in [9], -5.66%.

Take `CC(C)c1nccn1C1CCCN(C(=O)c2ccc3c(c2)OCO3)C1` (stereo unspecified): the Percent Effect in experiment [1] is 1.45%; in [2], -2.6%; in experiment [3] it was 7.64%; in [4] it was -5.54%; in the experiment with Trypanosoma cruzi it was 1.27%; in [5] it was 5.26%. Also, the Percent Effect is 3.96% in experiment [6]; 9.94% in the experiment filed under Homo sapiens; 0% in [7]; -2.35% in [8]; -9.35% in experiment [9].

With `O=C(c1ccccn1)N1C[C@@H]2CC[C@H](C1)N(C(=O)CCc1cccs1)C2`, the Percent Effect was -6.27% in experiment [1]; 5.2% in [2]; 2.15% in experiment [3]; 9.38% in experiment [4]; 6.59% in the experiment on Trypanosoma cruzi; -74.5% in experiment [5]. Also, the Percent Effect in experiment [6] is 13.1%; in the experiment filed under Homo sapiens, -10.3%; in experiment [7] it was 3.23%; in experiment [8] it was 8.64%; in experiment [9], 2.24%.

For the compound `N#Cc1ccccc1CN1C[C@@H]2CC[C@H](C1)N(Cc1cscn1)C2=O`, the Percent Effect was -1.93% in experiment [1]; 5.41% in experiment [2]; -3.34% in [3]; 8.56% in experiment [4]; -2.9% in the experiment on Trypanosoma cruzi; -1.91% in experiment [5]. For the same compound, the Percent Effect is 9.14% in experiment [6]; -7.44% in the experiment filed under Homo sapiens; 3.7% in [7]; -14.6% in [8]; -3.95% in [9].

For the compound `O=C(NC1(c2cccc(F)c2)CCOCC1)c1ccoc1`, the Percent Effect in experiment [1] is -5.15%; in [2], 5.2%; in [3], -0.889%; in [4], 5.11%; in the experiment with Trypanosoma cruzi it was 2.46%; in experiment [5] it was -6.9%. For the same compound, the Percent Effect in experiment [6] is 1.33%; in the experiment filed under Homo sapiens, -3.68%; in [7], 2.15%; in experiment [8], 8.64%; in [9], -3.25%.

The record behind these values is ChEMBL document CHEMBL3988442, “University of Dundee, Small-Polar-MMV Screening Library” (2021).
